Screening results as filed in PubChem BioAssay.
RE007 growth inh = less growth of the S. pombe RE007 Vpr strain; Potency, µM (highest dose often 92.2 µM), most hits filed as inhibitors; hit rate 0.21% among 360,000; S. pombe RE007 Vpr strain, BacTiter-Glo ATP luminescence, 24 h; active means well fitted falling curve with a large enough effect; inconclusive means small, poorly fitted or top-dose-only effect; inactive means no such curve, though single readings can be large or run the other way; further: nearly all actives have a fitted effect of over 50% in size
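Fission yeast strain RE007, carrying one chromosomally integrated HIV-1 vpr copy, was seeded at OD 0.01 in PMG+AL medium with 23 nL pinned compound. After 24 h at 30 °C and 99% humidity, viability was read by BacTiter-Glo luminescence.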
AmpC inh detg = AmpC beta-lactamase inhibition with detergent present. AID 485294. Potency, µM (highest dose often 114 µM), actives largely listed as inhibitors. hit rate 0.041% among 370,000. AmpC hydrolysis of nitrocefin, absorbance 480 nm, 0.01% Triton; further: nearly all actives have a fitted effect of over 25% in size
Target sequence (P00811 whole entry, looked up): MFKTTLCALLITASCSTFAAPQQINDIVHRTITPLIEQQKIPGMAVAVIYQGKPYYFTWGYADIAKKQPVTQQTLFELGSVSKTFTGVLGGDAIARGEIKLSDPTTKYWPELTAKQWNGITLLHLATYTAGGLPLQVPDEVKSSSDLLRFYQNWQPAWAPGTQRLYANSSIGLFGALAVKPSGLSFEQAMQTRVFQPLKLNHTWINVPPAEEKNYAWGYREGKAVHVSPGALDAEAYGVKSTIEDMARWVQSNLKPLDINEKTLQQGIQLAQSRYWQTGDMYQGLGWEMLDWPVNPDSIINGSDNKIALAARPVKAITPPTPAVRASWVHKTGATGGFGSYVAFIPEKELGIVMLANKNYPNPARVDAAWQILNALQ
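AmpC (5.3 nM in the dispensed reagent) in 20 mM phosphate pH 7.0 with 0.01% (detergent screen) or 0.0001% Triton X-100 was preincubated with compounds for 15 min at room temperature. Nitrocefin was then added from an 800 uM solution, and hydrolysis was followed at 480 nm.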
FBPA Giardia inh = blocks Giardia fructose-bisphosphate aldolase activity; A8B2U2; purified Giardia FBPA; Potency, µM (doses to about 59.6 µM), most hits filed as inhibitors; hit rate 0.71% among 290,000; AID 2451; further: nearly all actives have a fitted effect of over 55% in size
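40 nM FBPA preincubated 10 min at RT with compound (up to 57.5 uM final), then substrate plus GAPDH/TPI/NAD/arsenate coupling and diaphorase/resazurin added. Fluorescence read after 20 min at RT, 525/598 nm.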
Sm TGR block = inhibitors of Schistosoma mansoni thioredoxin glutathione reductase | Q962Y6 | purified TGR, DTNB reduction, TNB absorbance 405 nm | Potency, µM (highest dose often 114 µM), hits mostly inhibitors | hit rate 3% among 360,000; further: nearly all actives have a fitted effect of over 60% in size
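TGR 20 nM + NADPH 100 uM (dispensed conc.), cpd preinc 15 min RT; start with NADPH (500 uM addition) then DTNB (15 mM addition). Kinetic TNB absorbance, 405 nm filter. Four-parameter Hill fit across titration.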
AmpC inh no detg = blocks E. coli AmpC beta-lactamase in detergent-free assay. AID 485341. AmpC nitrocefin hydrolysis, absorbance 480 nm, 0.0001% Triton. hit rate 0.52% among 330,000. Potency, µM (series often up to 57.1 µM), hits mostly inhibitors; further: nearly all actives have a fitted effect of over 20% in size
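20 mM phosphate pH 7.0 + 0.01% (detergent screen) or 0.0001% Triton X-100; 5.3 nM AmpC reagent; cpd preinc 15 min RT; nitrocefin (800 uM stock) to start; A480 q20 s × 4 min; Activity was normalised to no-enzyme and no-compound control wells.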
Large screens that a line does not name were inactive. Compounds with a hit are over-represented: about 3.4% of the library has one in this group of screens. Unless noted, the call rests on the fitted dose curve; in most records, active means well fitted curve in the direction sought with a large enough effect; inconclusive means small, poorly fitted or top-dose-only effect, or another doubt; inactive means no such curve, though single readings can be large; an effect the other way counts as inactive or inconclusive.

S=C(Nc1ccc(CN2CCCCC2)cc1)Nc1cccc(Cl)c1Cl	AmpC inh detg inconclusive, Sm TGR block 25.1µM
Cc1cccc(NC(=O)C2CCCN(S(=O)(=O)c3cccc4nsnc34)C2)n1 (centres undefined)	none
CCOc1ccc(S(=O)(=O)N(CC)CC(=O)N2CCCC2)cc1C	none
Cc1ccc(C)c(SCC(=O)OCC(=O)c2ccco2)c1	Sm TGR block 39.8µM
COc1ccc(N2C(N)=C(C#N)C(c3cccnc3)C3=C2CC(C)(C)CC3=O)cc1 (centres undefined)	Sm TGR block 10µM
Cc1ccccc1CN(C)C[C@@H]1OCc2cnnn2CCCC(=O)N([C@H](C)CO)C[C@H]1C	none (no result: AmpC inh detg, FBPA Giardia inh, Sm TGR block, AmpC inh no detg)
O=C(NCCc1ccc(F)cc1)c1coc(=O)c(Br)c1	none
CCN(CC)S(=O)(=O)c1ccc(C)c(NC(=O)CNc2cccc(S(=O)(=O)N3CCCC3)c2)c1	none (no result: FBPA Giardia inh)
CCN(c1ccc(OC)cc1)S(=O)(=O)c1csc(C(N)=O)c1	none
Cc1ccc(-c2nc3c(C)cccn3c2Nc2ccccc2C)s1	Sm TGR block 8.9µM (no result: RE007 growth inh, FBPA Giardia inh, AmpC inh no detg)
COc1cc(/C=N/NC(=O)c2ccccc2)ccc1O	none
O=C(NCc1ccco1)c1ccc2nc3sc4c(c3c(=O)n2c1)CCCC4	Sm TGR block 11µM (no result: RE007 growth inh)
COCCn1c(=O)[nH]c(=O)c2c1nc(-c1ccc(-c3ccc(Cl)cc3[N+](=O)[O-])o1)n2Cc1ccccc1	FBPA Giardia inh inconclusive, Sm TGR block 50.1µM, AmpC inh no detg 7.94µM
COc1ccc(OC)c(NC(=O)c2c(NCc3cccs3)sc3c2CCCCC3)c1	Sm TGR block 39.8µM (no result: RE007 growth inh, FBPA Giardia inh, AmpC inh no detg)
CCOC(=O)C1=C(C)NC(=S)NC1c1ccc(C)s1 (centres undefined)	AmpC inh detg inconclusive, AmpC inh no detg inconclusive
CC(C)(C)C(=O)n1nc(-c2ccccc2)oc1=O	Sm TGR block 31.6µM
CCOP(=O)(c1ccccc1)c1nc(-c2ccccc2C)oc1N1CCCCC1 (centres undefined)	none
O=C1COc2ccc(C(=O)CCl)cc2N1	Sm TGR block 3.5µM
COC(=O)c1ccc2[nH]c(C3(O)CCCCC3)c(C)c2c1	none (no result: AmpC inh detg, FBPA Giardia inh, Sm TGR block)
N#CCC(=O)Nc1ccc(C(=O)OCC(=O)Nc2cccc(C(F)(F)F)c2)cc1	AmpC inh detg inconclusive, AmpC inh no detg 16µM
Cc1csc(C(=O)O)c1-n1cccc1	AmpC inh no detg 0.28µM
COc1ccc([C@]23Cc4ccccc4C(O2)C2=C(CCCC2=O)O3)cc1	none (no result: RE007 growth inh)
COc1ccccc1C(=O)N/C(=C/c1ccc(Br)cc1)C(=O)N1CCCC1	none
N#C/C(=C\c1ccco1)C(=O)Nc1ccc(S(N)(=O)=O)cc1	AmpC inh detg inconclusive
Cc1ccn(CC(=O)N2CCCC(N3CCN(c4ccccc4F)CC3)C2)n1 (centres undefined)	AmpC inh detg inconclusive
CCOc1ccc2[nH]c(=O)c(C(c3nnnn3Cc3ccco3)N3CCCC(C)C3)cc2c1 (centres undefined)	AmpC inh detg inconclusive, FBPA Giardia inh inconclusive, Sm TGR block 11µM
COC(=O)c1c[nH]n2c(=O)c(C(C)C)c(C)nc12	none
C=CCSc1nc2c(c(-c3ccsc3)c1C#N)CN(C)CC2	Sm TGR block 10µM
Cc1ccc(/C=N/NC(=O)CSc2nc3ccccc3n2C)s1	AmpC inh detg inconclusive, FBPA Giardia inh 3.97µM
CCCCCn1c(=O)c2ccccc2n2c(CCl)nnc12	Sm TGR block 14µM
COc1cccc(-n2nc(C#N)c(Cl)cc2=O)c1	RE007 growth inh inconclusive, Sm TGR block 2.5µM
O=C(CSc1nc2ccccc2n1Cc1ccccc1)N/N=C/c1ccco1	none
COC(=O)c1cc(C(=O)OCC(=O)c2ccc3c(c2)NC(=O)CO3)cc([N+](=O)[O-])c1	Sm TGR block 40µM (no result: FBPA Giardia inh)
CCN1CCN(C(c2ccc(C(F)(F)F)cc2)c2ccc3cccnc3c2O)CC1 (centres undefined)	none
Cc1ccc(NC(=O)CN2C(=O)COc3ccc(S(=O)(=O)N4CCCCCC4)cc32)c(C)c1	none (no result: RE007 growth inh, FBPA Giardia inh, AmpC inh no detg)
O=c1c2ccccc2nc2n1CCS2(=O)=O	Sm TGR block 22.4µM
CCOc1ccc2[nH]c(=O)c(C(c3nnnn3C3CCCCC3)N3CCN(C)CC3)cc2c1 (centres undefined)	Sm TGR block inconclusive
Cc1ccc(N2C(=O)CS(=O)(=O)CC2=O)cc1	Sm TGR block 8.9µM
